Data as given in PubChem BioAssay.

Experiments:
[1] = test system: Human papillomavirus type 1a protein E7 (residues 44-93); assay: HPV1a E7 fragment binders on microarrays, primary screen, biochemical, small-molecule microarray, residues 44-93, 635 nm fluorescence (AID 1108); settings: small-molecule microarray binding, fluorescence 635 nm; higher = more signal;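 further: E7 fragment applied at 1 µg/mL in TBST for 1 h at 4 C; score combines spot fluorescence with its signal to noise ratio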
[2] = modulators of HCV replicon luciferase signal, primary screen, HCV replication inhibitor project, Huh7 cells, luciferase reporter (AID 1109); settings: 48 h, higher = more signal;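 further: huh7 hepatoma cells harbouring a luciferase neomycin HCV replicon reporter; luciferase luminescence as measure of HCV replicon replication; test concentration not given here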
[3] = target: Left-right determination factor 2 (Homo sapiens) (UniProt O00292); assay: LEFTY2 binders on small-molecule microarrays, primary screen, biochemical, small-molecule microarray, 635 nm fluorescence scan (AID 1110); settings: LEFTY2 binding, higher = more signal
Chain of Left-right determination factor 2 (Homo sapiens) (O00292 whole entry, looked up): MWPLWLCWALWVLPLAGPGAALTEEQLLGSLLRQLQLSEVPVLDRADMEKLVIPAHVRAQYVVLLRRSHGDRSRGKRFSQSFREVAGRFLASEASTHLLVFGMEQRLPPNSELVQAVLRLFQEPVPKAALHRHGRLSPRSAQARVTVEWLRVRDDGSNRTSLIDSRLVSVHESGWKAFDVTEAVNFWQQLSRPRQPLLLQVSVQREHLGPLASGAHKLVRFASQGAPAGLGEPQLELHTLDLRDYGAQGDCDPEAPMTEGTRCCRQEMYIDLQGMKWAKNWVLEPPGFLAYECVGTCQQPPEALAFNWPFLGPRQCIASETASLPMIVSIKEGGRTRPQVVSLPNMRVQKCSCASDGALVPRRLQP

[4] = target: Calmodulin-1 (Homo sapiens) (UniProt P0DP23); assay: CALM1 binders on microarrays, EGTA buffer, profiling panel, biochemical, small-molecule microarray, Cy5-labelled CALM1 (AID 1111); settings: Cy5-CALM1 binding fluorescence, higher = more signal;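 further: labelled calmodulin applied in Tris saline Tween buffer holding calcium plus EGTA and DTT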
[5] = target: Calmodulin-1 (Homo sapiens) (UniProt P0DP23); assay: calcium-bound CALM1 binders on microarrays, profiling panel, artefact control for SMM control-protein annotation, biochemical, small-molecule microarray, Cy5-labelled CALM1, plus calcium (AID 1112); settings: Cy5-CALM1 binding fluorescence, higher = more signal;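 further: score merges spot fluorescence with signal to noise from triplicate slides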
[6] = small-molecule microarray binders of probe aWnt5a, primary screen, biochemical, biotinylated probe, 635/667 nm fluorescence (AID 1113); settings: higher = more signal;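 further: score merges 667 nm fluorescence intensity with signal-to-noise per printed feature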
[7] = small-molecule microarray binders of probe aShh, primary screen, biochemical, biotinylated probe, 635/667 nm fluorescence (AID 1114); settings: higher = more signal;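 further: probe is biotin-labelled aShh protein from a stem cell growth factor screen; measures binding of labelled protein to compounds printed on the slide; score merges feature fluorescence at 667 nm with signal-to-noise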
[8] = small-molecule microarray binders of probe aNog, primary screen, biochemical, biotinylated probe, 635/667 nm fluorescence (AID 1115); settings: higher = more signal;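 further: probe is biotinylated aNog protein used at 0.15 µg/mL for 1 h at 4 C; z-score combines 667 nm fluorescence of each spot with its signal to noise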
[9] = target: Torsin-1A-interacting protein 1 (Homo sapiens) (UniProt Q5JTV8); assay: LAP1 binders from COS7 cell lysate, primary screen, small-molecule microarray, 635/667 nm fluorescence (AID 1116); settings: COS7-hLAP1 lysate binding, 635 nm fluorescence, higher = more signal
Chain of Torsin-1A-interacting protein 1 (Homo sapiens) (Q5JTV8 whole entry, looked up): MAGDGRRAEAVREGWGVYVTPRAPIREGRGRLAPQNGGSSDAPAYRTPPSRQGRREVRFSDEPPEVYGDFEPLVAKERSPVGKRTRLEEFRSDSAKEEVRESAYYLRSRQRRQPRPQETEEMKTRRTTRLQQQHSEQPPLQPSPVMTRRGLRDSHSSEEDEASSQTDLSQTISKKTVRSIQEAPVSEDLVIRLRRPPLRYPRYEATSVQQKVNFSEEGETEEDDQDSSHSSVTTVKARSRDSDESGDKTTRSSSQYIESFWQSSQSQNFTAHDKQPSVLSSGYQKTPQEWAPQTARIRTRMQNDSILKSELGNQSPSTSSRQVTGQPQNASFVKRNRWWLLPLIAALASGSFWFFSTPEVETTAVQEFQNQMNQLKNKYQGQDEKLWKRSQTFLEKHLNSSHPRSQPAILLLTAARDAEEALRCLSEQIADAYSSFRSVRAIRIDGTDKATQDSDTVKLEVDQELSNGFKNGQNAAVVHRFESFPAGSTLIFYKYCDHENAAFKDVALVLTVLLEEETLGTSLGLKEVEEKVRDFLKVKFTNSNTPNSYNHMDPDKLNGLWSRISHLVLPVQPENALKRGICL

[10] = target: Alpha-bungarotoxin (Bungarus multicinctus) (UniProt P60615); assay: alpha-bungarotoxin binders on microarray, profiling panel, artefact control for SMM control protein annotation, biochemical, small-molecule microarray, Alexa647 label, 635/667 nm fluorescence (AID 1117); settings: alpha-BTX-A647 binding fluorescence, higher = more signal
Chain of Alpha-bungarotoxin (Bungarus multicinctus) (P60615 whole entry, looked up): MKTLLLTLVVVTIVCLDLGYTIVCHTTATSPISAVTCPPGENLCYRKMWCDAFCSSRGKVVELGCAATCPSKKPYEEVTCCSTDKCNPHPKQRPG

[N-]=[N+]=NCc1ccccc1[C@@H]1OC(c2ccc(OCCCO)cc2)=N[C@]1(CCS(=O)(=O)c1ccccc1)C(=O)NCc1ccccc1
composite z-score [1]: 0.512 | z-score [2]: -1.78 | composite z-score [3]: 0.526 | composite z-score [4]: 1.02 | composite z-score [5]: 0.222 | composite z-score [6]: 0.301 | composite z-score [7]: 0.487 | composite z-score [8]: 2.12 | composite z-score [9]: 0.142 | composite z-score [10]: 2.18

COC(=O)C(CC#Cc1ccc2c(c1)[C@]1(C(=O)N2)[C@H](C(=O)O)[C@H]2C(=O)O[C@H](c3ccccc3)[C@H](c3ccccc3)N2[C@@H]1c1ccc(O)cc1)C(=O)OC
composite z-score [1]: 1.03 | z-score [2]: -0.374 | composite z-score [3]: -0.354 | composite z-score [4]: -0.345 | composite z-score [5]: 0.0677 | composite z-score [6]: -0.124 | composite z-score [7]: -0.366 | composite z-score [8]: 0.26 | composite z-score [9]: -0.273 | composite z-score [10]: -0.472

COC(=O)[C@@]1(Cc2ccc(F)cc2)[C@H]2c3cc(C(=O)N(C)C)n(Cc4nc5ccccc5[nH]4)c3C[C@H]2CN1C(=O)c1ccccc1
composite z-score [1]: 1.32 | z-score [2]: -0.494 | composite z-score [3]: -0.423 | composite z-score [4]: 1.42 | composite z-score [5]: 0.114 | composite z-score [6]: 0.178 | composite z-score [7]: 0.603 | composite z-score [8]: 0.485 | composite z-score [9]: 0.778 | composite z-score [10]: 0.324

O=C1O[C@@H](c2ccccc2)[C@@H](c2ccccc2)N2[C@@H](c3ccc(OCCO)cc3)[C@]3(C(=O)Nc4ccccc43)[C@@H](C(=O)NC[C@H](O)c3ccccc3)[C@H]12
composite z-score [1]: 1.28 | z-score [2]: -2.1 | composite z-score [3]: 1.04 | composite z-score [4]: 0.158 | composite z-score [5]: 0.0233 | composite z-score [6]: -0.0768 | composite z-score [7]: -0.2 | composite z-score [8]: 0.0597 | composite z-score [9]: 1.3 | composite z-score [10]: 0.362

CCOC1=C2C(CN(S(=O)(=O)c3ccc(C)cc3)C2c2ccc(C)cc2)C2C(=O)N(c3ccccc3)C(=O)C2C1 (stereo not given)
composite z-score [1]: 1.11 | z-score [2]: -0.348 | composite z-score [3]: 0.349 | composite z-score [4]: 0.861 | composite z-score [5]: 0.528 | composite z-score [6]: -0.106 | composite z-score [7]: 0.0893 | composite z-score [8]: 0.194 | composite z-score [9]: 0.326 | composite z-score [10]: 0.389

CN1C2C=C(CCCO)C(C3C(=O)N(C(N)=O)C(=O)C32)C1c1ccc(CN2CCCC2)cc1 (stereo not given)
composite z-score [1]: 0.138 | z-score [2]: -0.149 | composite z-score [3]: -0.943 | composite z-score [4]: -0.224 | composite z-score [5]: 0.0344 | composite z-score [6]: -0.243 | composite z-score [7]: 0.0278 | composite z-score [8]: -0.328 | composite z-score [9]: 0.0727 | composite z-score [10]: 0.236

O=C1OCCC/C=C\[C@H]2OC34C=CCN(Cn5nnc6ccccc65)C(=O)[C@H]3N(CCO)C(=O)[C@@H]4C12 (stereo not given in full)
composite z-score [1]: -0.249 | z-score [2]: -0.317 | composite z-score [3]: -1.84 | composite z-score [4]: -0.173 | composite z-score [5]: 0.963 | composite z-score [6]: -0.187 | composite z-score [7]: 0.022 | composite z-score [8]: 0.235 | composite z-score [9]: -0.482 | composite z-score [10]: -0.601

Cc1ccc(C(C)CC(O)C2C=CC3C(=O)N(C)C(=O)C3N2NC(=O)OC(C)(C)C)o1 (stereo not given)
composite z-score [1]: 0.598 | z-score [2]: 0.255 | composite z-score [3]: 1.19 | composite z-score [4]: 1.73 | composite z-score [5]: 0.0152 | composite z-score [6]: 0.246 | composite z-score [7]: 0.424 | composite z-score [8]: 0.226 | composite z-score [9]: 1.27 | composite z-score [10]: 1.73

CC(C)C[C@@H]1NC(=O)[C@H]2C[C@@H](C(=O)NCCCCCCN)[C@@H](c3ccc(O)cc3)N2C1=O
composite z-score [1]: 0.302 | z-score [2]: 0.742 | composite z-score [3]: 0.057 | composite z-score [4]: 0.143 | composite z-score [5]: 0.307 | composite z-score [6]: 0.055 | composite z-score [7]: -0.214 | composite z-score [8]: 0.103 | composite z-score [9]: 1.13 | composite z-score [10]: 0.585

COc1ccc(C(O)C2C=CC3C(=O)NC(=O)C3N2Nc2ccccn2)c2ccccc12 (stereo not given)
composite z-score [1]: -0.266 | z-score [2]: 0.307 | composite z-score [3]: 0.315 | composite z-score [4]: -0.0051 | composite z-score [5]: -0.194 | composite z-score [6]: -0.219 | composite z-score [7]: 0.147 | composite z-score [8]: -0.0863 | composite z-score [9]: -0.259 | composite z-score [10]: 0.172

O=C1OCC=C[C@H]2OC34C=CCN(CCN5CCOCC5)C(=O)[C@H]3N(CCCO)C(=O)[C@@H]4[C@@H]12 (stereo not given in full)
composite z-score [1]: 0.449 | z-score [2]: 0.658 | composite z-score [3]: -0.235 | composite z-score [4]: -0.0514 | composite z-score [5]: -0.944 | composite z-score [6]: -0.18 | composite z-score [7]: -0.223 | composite z-score [8]: -0.326 | composite z-score [9]: 0.819 | composite z-score [10]: -0.0967

COc1cc(CO)cc(I)c1O[C@H]1C=C(C(=O)NCCO)C[C@@H](N(CCN2CCOCC2)C(=O)C2CCOC2)[C@@H]1O (stereo not given in full)
composite z-score [1]: -0.923 | z-score [2]: -0.282 | composite z-score [3]: 0.897 | composite z-score [4]: -0.0002 | composite z-score [5]: -0.543 | composite z-score [6]: -0.247 | composite z-score [7]: 0.0639 | composite z-score [8]: -0.281 | composite z-score [9]: 0.085 | composite z-score [10]: 0.0392

CCOC(=O)C1=CCC(c2ccc(C)cc2)N(S(=O)(=O)c2ccc(C)cc2)C1 (stereo not given)
composite z-score [1]: 1.12 | z-score [2]: -0.905 | composite z-score [3]: 0.175 | composite z-score [4]: 0.367 | composite z-score [5]: 0.172 | composite z-score [6]: -0.0226 | composite z-score [7]: -0.0977 | composite z-score [8]: 0.542 | composite z-score [9]: 0.81 | composite z-score [10]: 1.15

O=C1OCCC/C=C\[C@H]2OC34C=CCN(Cn5nnc6ccccc65)C(=O)[C@H]3N(CCCCCCO)C(=O)[C@@H]4C12 (stereo not given in full)
composite z-score [1]: -0.311 | z-score [2]: -0.625 | composite z-score [3]: -1.17 | composite z-score [4]: -0.824 | composite z-score [5]: -0.317 | composite z-score [6]: -0.18 | composite z-score [7]: -0.0035 | composite z-score [8]: 0.599 | composite z-score [9]: -0.401 | composite z-score [10]: -0.716

CCCCCN1CC=CC23O[C@@H]4/C=C\CCCOC(=O)C4[C@H]2C(=O)N(CCCO)[C@@H]3C1=O (stereo not given in full)
composite z-score [1]: 0.626 | z-score [2]: -0.549 | composite z-score [3]: -0.174 | composite z-score [4]: -0.113 | composite z-score [5]: 0.132 | composite z-score [6]: -0.128 | composite z-score [7]: -0.214 | composite z-score [8]: -0.244 | composite z-score [9]: 2.88 | composite z-score [10]: -0.0566

COCCCN1C(=O)[C@@]2(Cc3ccccc31)c1ccccc1C(=O)N(Cc1ccccc1C(F)(F)F)[C@H]2c1ccc(CO)cc1
composite z-score [1]: 0.898 | z-score [2]: -0.311 | composite z-score [3]: 0.33 | composite z-score [4]: -0.47 | composite z-score [5]: -0.206 | composite z-score [6]: 0.439 | composite z-score [7]: -0.243 | composite z-score [8]: 1.79 | composite z-score [9]: 0.094 | composite z-score [10]: 0.33

COC(=O)[C@@]1(Cc2ccc(F)cc2)[C@H]2c3cc(C(=O)N4CCCC4)n(Cc4ccc(C)o4)c3C[C@H]2CN1C(=O)c1ccccc1
composite z-score [1]: 1.4 | z-score [2]: -2.32 | composite z-score [3]: -0.699 | composite z-score [4]: 1.48 | composite z-score [5]: 0.558 | composite z-score [6]: 0.319 | composite z-score [7]: 0.862 | composite z-score [8]: -0.632 | composite z-score [9]: 0.11 | composite z-score [10]: 0.948

CCOC(=O)[C@H]1C/C=C/C[C@H](C(=O)OCC)C(=O)O[C@H]2[C@@H](OC)O[C@H](CO)[C@@H](OC(=O)Nc3cccc(F)c3)[C@@H]2OC1=O
composite z-score [1]: 1.14 | z-score [2]: -3.56 | composite z-score [3]: -0.169 | composite z-score [4]: -0.192 | composite z-score [5]: -0.273 | composite z-score [6]: -0.0243 | composite z-score [7]: 0.0818 | composite z-score [8]: 1.93 | composite z-score [9]: 0.556 | composite z-score [10]: 0.729

COc1ccc(C(O)C2C=CC3C(=O)NC(=O)C3N2Nc2ccccn2)cc1 (stereo not given)
composite z-score [1]: -1.08 | z-score [2]: 0.824 | composite z-score [3]: 0.494 | composite z-score [4]: -1.3 | composite z-score [5]: -0.498 | composite z-score [6]: 0.0158 | composite z-score [7]: -0.106 | composite z-score [8]: 0.0861 | composite z-score [9]: 0.658 | composite z-score [10]: -0.0568

CCN(CC)c1ccc(N2CC=CC34O[C@@H]5/C=C\CCC(C)OC(=O)C5[C@H]3C(=O)N(C(CO)C(C)C)[C@@H]4C2=O)cc1 (stereo not given in full)
composite z-score [1]: -0.0747 | z-score [2]: -0.668 | composite z-score [3]: -0.896 | composite z-score [4]: -0.55 | composite z-score [5]: -0.866 | composite z-score [6]: -0.062 | composite z-score [7]: 0.214 | composite z-score [8]: -0.287 | composite z-score [9]: -0.251 | composite z-score [10]: 0.174
